# Measurements as given in the supplement of paper PMC10037445.
# Whole data set: some 2,900 compounds, median “NF-kB SEAP reporter activity, fold change vs agonist alone” near 0.99, cut for the highest 2% near 2.6. This excerpt belongs to a sample that is enriched for the highest values.
# Experiments:
# RAW-Dual [1] = assay: NF-kB SEAP reporter activity, fold change vs agonist alone; cytotoxicity flag (confluency mask): not cytotoxic; higher = enhanced NF-kB activity
# Summary of the method: (§1)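 RAW-Dual macrophages were seeded in DMEM at 50,000 cells/well in 384-well plates, given 50 nL of library stock by pin tool, and given a PRR agonist 1 h later. Plates were held at 37 °C, 5% CO2 for 20 hours, after which supernatant was read for IRF by QuantiLuc luminescence and for NF-κB by QuantiBlue absorbance at 620 nm. Reporter activity is expressed as fold change over wells that received agonist alone. A well was called cytotoxic when IncuCyte confluency fell below 70% of agonist controls in both mask sets.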
# RAW-Dual [2] = assay: NF-kB SEAP reporter activity, fold change vs agonist alone; higher = enhanced NF-kB activity; details: library stock concentration (final ~1000-fold dilution): 10 mM
# Summary of the method: as §1
# RAW-Dual [3] = assay: NF-kB SEAP reporter activity, fold change vs agonist alone; cytotoxicity flag (confluency mask): cytotoxic (confluency <70% of control); higher = enhanced NF-kB activity
# Summary of the method: as §1
# [4] = agonist: ODN 1826 (TLR9) 0.5 ug/mL
# [5] = agonist: Pam2CSK4 (TLR2/6) 0.1 ug/mL
# [6] = agonist: Pam3CSK4 (TLR2/1) 0.1 ug/mL
# [7] = cytotoxicity flag (confluency mask): not cytotoxic, agonist: Imiquimod (TLR7) […]
# [8] = cytotoxicity flag (confluency mask): not cytotoxic, agonist: MPLA (TLR4) […]
# [9] = cytotoxicity flag (confluency mask): cytotoxic (confluency <70% of control), agonist: Imiquimod (TLR7) […]
# [10] = cytotoxicity flag (confluency mask): cytotoxic (confluency <70% of control), agonist: MPLA (TLR4) […]
compound,measurement,setting,value
Nc1ccc(-c2cccc(C(=O)Nc3cnc4nc(N5CCOCC5)oc4c3)n2)cn1 (library stock concentration (final ~1000-fold dilution): 10 mM),NF-kB SEAP reporter activity,RAW-Dual [1]; agonist: LPS (TLR4) 0.1 ug/mL,1.43
same,NF-kB SEAP reporter activity,RAW-Dual [1]; [4],1.01
same,NF-kB SEAP reporter activity,RAW-Dual [1]; [5],0.911
same,NF-kB SEAP reporter activity,RAW-Dual [1]; [6],1.33
Cc1csc(-c2nc[nH]c2-c2ccc3ncsc3c2)n1.Cl (library stock concentration (final ~1000-fold dilution): 10 mM),NF-kB SEAP reporter activity,RAW-Dual [1]; agonist: LPS (TLR4) 0.1 ug/mL,2.26
same,NF-kB SEAP reporter activity,RAW-Dual [1]; [4],1.18
same,NF-kB SEAP reporter activity,RAW-Dual [1]; [5],1.24
same,NF-kB SEAP reporter activity,RAW-Dual [1]; [6],1.47
CC(Oc1cc(-n2cnc3ccc(CN4CCN(C)CC4)cc32)sc1C(N)=O)c1ccccc1C(F)(F)F (stereo unspecified),NF-kB SEAP reporter activity,RAW-Dual [2]; [7],0.909
same,NF-kB SEAP reporter activity,RAW-Dual [2]; [8],0.993
CC1OC(OC2C(Oc3cc(O)c4c(c3)OC(c3ccc(O)cc3)CC4=O)OC(CO)C(O)C2O)C(O)C(O)C1O (stereo unspecified),NF-kB SEAP reporter activity,RAW-Dual [2]; [7],0.993
same,NF-kB SEAP reporter activity,RAW-Dual [2]; [8],1.05
Cc1csc(-c2nc[nH]c2-c2ccc3ncsc3c2)n1.Cl,NF-kB SEAP reporter activity,RAW-Dual [2]; [7],0.927
same,NF-kB SEAP reporter activity,RAW-Dual [2]; [8],1.34
CC1OC(OC2C(Oc3cc(O)c4c(c3)OC(c3ccc(O)cc3)CC4=O)OC(CO)C(O)C2O)C(O)C(O)C1O (stereo unspecified) (library stock concentration (final ~1000-fold dilution): 10 mM),NF-kB SEAP reporter activity,RAW-Dual [1]; agonist: LPS (TLR4) 0.1 ug/mL,0.935
same,NF-kB SEAP reporter activity,RAW-Dual [1]; [4],1.04
same,NF-kB SEAP reporter activity,RAW-Dual [1]; [5],1.17
same,NF-kB SEAP reporter activity,RAW-Dual [1]; [6],1.13
Oc1cccc(-c2nc(N3CCOCC3)c3oc4ncccc4c3n2)c1 (library stock concentration (final ~1000-fold dilution): 10 mM),NF-kB SEAP reporter activity,RAW-Dual [1]; agonist: LPS (TLR4) 0.1 ug/mL,4.71
same,NF-kB SEAP reporter activity,RAW-Dual [1]; [4],0.369
same,NF-kB SEAP reporter activity,RAW-Dual [1]; [5],0.849
same,NF-kB SEAP reporter activity,RAW-Dual [1]; [6],1.34
Oc1ccc(-c2nc(-c3ccc(F)cc3)c(-c3ccncc3)[nH]2)cc1,NF-kB SEAP reporter activity,RAW-Dual [2]; [7],1.92
same,NF-kB SEAP reporter activity,RAW-Dual [2]; [8],1.84
CCn1c(-c2nonc2N)nc2cnc(Oc3cccc(NC(=O)c4ccc(OCCN5CCOCC5)cc4)c3)cc21.Cl,NF-kB SEAP reporter activity,RAW-Dual [2]; [7],1.48
same,NF-kB SEAP reporter activity,RAW-Dual [2]; [8],1.41
N#C/C(C(=O)c1ccc(Cl)cc1Cl)=C1\NC(=O)c2ccccc2N1 (library stock concentration (final ~1000-fold dilution): 10 mM),NF-kB SEAP reporter activity,RAW-Dual [1]; agonist: LPS (TLR4) 0.1 ug/mL,1.13
same,NF-kB SEAP reporter activity,RAW-Dual [1]; [4],0.982
same,NF-kB SEAP reporter activity,RAW-Dual [1]; [5],0.65
same,NF-kB SEAP reporter activity,RAW-Dual [1]; [6],0.693
CC(Oc1cc(-n2cnc3ccc(CN4CCN(C)CC4)cc32)sc1C(N)=O)c1ccccc1C(F)(F)F (stereo unspecified) (library stock concentration (final ~1000-fold dilution): 10 mM),NF-kB SEAP reporter activity,RAW-Dual [1]; agonist: LPS (TLR4) 0.1 ug/mL,1.15
same,NF-kB SEAP reporter activity,RAW-Dual [1]; [4],0.967
same,NF-kB SEAP reporter activity,RAW-Dual [1]; [5],0.97
same,NF-kB SEAP reporter activity,RAW-Dual [1]; [6],0.799
N#C/C(C(=O)c1ccc(Cl)cc1Cl)=C1\NC(=O)c2ccccc2N1,NF-kB SEAP reporter activity,RAW-Dual [2]; [7],0.86
same,NF-kB SEAP reporter activity,RAW-Dual [2]; [8],1.11
COc1ccc(C[C@@H]2c3cc(Oc4cc(C[C@@H]5c6cc(OC)c(OC)cc6CCN5C)ccc4O)c(OC)cc3CCN2C)cc1,NF-kB SEAP reporter activity,RAW-Dual [2]; [7],0.915
same,NF-kB SEAP reporter activity,RAW-Dual [2]; [8],1.09
COc1ccc(C[C@@H]2c3cc(Oc4cc(C[C@@H]5c6cc(OC)c(OC)cc6CCN5C)ccc4O)c(OC)cc3CCN2C)cc1 (library stock concentration (final ~1000-fold dilution): 10 mM),NF-kB SEAP reporter activity,RAW-Dual [1]; agonist: LPS (TLR4) 0.1 ug/mL,1.06
same,NF-kB SEAP reporter activity,RAW-Dual [1]; [4],0.182
same,NF-kB SEAP reporter activity,RAW-Dual [1]; [5],0.121
same,NF-kB SEAP reporter activity,RAW-Dual [1]; [6],0.622
Oc1ccc(-c2nc(-c3ccc(F)cc3)c(-c3ccncc3)[nH]2)cc1 (library stock concentration (final ~1000-fold dilution): 10 mM),NF-kB SEAP reporter activity,RAW-Dual [1]; agonist: LPS (TLR4) 0.1 ug/mL,2.59
same,NF-kB SEAP reporter activity,RAW-Dual [1]; [4],0.851
same,NF-kB SEAP reporter activity,RAW-Dual [1]; [5],1.01
same,NF-kB SEAP reporter activity,RAW-Dual [1]; [6],1.2
COc1cc2nc(N3CCCN(C)CC3)nc(NC3CCN(Cc4ccccc4)CC3)c2cc1OC.Cl.Cl.Cl,NF-kB SEAP reporter activity,RAW-Dual [2]; [9],0.133
same,NF-kB SEAP reporter activity,RAW-Dual [2]; [10],0.247
COc1cc2nc(N3CCCN(C)CC3)nc(NC3CCN(Cc4ccccc4)CC3)c2cc1OC.Cl.Cl.Cl (library stock concentration (final ~1000-fold dilution): 10 mM),NF-kB SEAP reporter activity,RAW-Dual [3]; agonist: LPS (TLR4) 0.1 ug/mL,0.248
same,NF-kB SEAP reporter activity,RAW-Dual [3]; [4],0.189
same,NF-kB SEAP reporter activity,RAW-Dual [3]; [5],0.092
same,NF-kB SEAP reporter activity,RAW-Dual [3]; [6],0.13
CC(=O)OC1(C(C)=O)CCC2C3C=C(Cl)C4=CC(=O)CCC4(C)C3CCC21C (stereo unspecified) (library stock concentration (final ~1000-fold dilution): 10 mM),NF-kB SEAP reporter activity,RAW-Dual [1]; agonist: LPS (TLR4) 0.1 ug/mL,1.21
same,NF-kB SEAP reporter activity,RAW-Dual [1]; [4],1.14
same,NF-kB SEAP reporter activity,RAW-Dual [1]; [5],1.08
same,NF-kB SEAP reporter activity,RAW-Dual [1]; [6],1.16
CC(=O)OC1(C(C)=O)CCC2C3C=C(Cl)C4=CC(=O)CCC4(C)C3CCC21C (stereo unspecified),NF-kB SEAP reporter activity,RAW-Dual [2]; [7],1.28
same,NF-kB SEAP reporter activity,RAW-Dual [2]; [8],1.12
Cc1nc(Nc2cnn(C3CCNCC3)c2)nc2c1N(C)C(=O)c1cc3ccccc3cc1N2C,NF-kB SEAP reporter activity,RAW-Dual [2]; [9],1.56
same,NF-kB SEAP reporter activity,RAW-Dual [2]; [10],2.88
Cc1nc(Nc2cnn(C3CCNCC3)c2)nc2c1N(C)C(=O)c1cc3ccccc3cc1N2C (library stock concentration (final ~1000-fold dilution): 10 mM),NF-kB SEAP reporter activity,RAW-Dual [3]; agonist: LPS (TLR4) 0.1 ug/mL,3.03
same,NF-kB SEAP reporter activity,RAW-Dual [3]; [4],0.387
same,NF-kB SEAP reporter activity,RAW-Dual [3]; [5],1.11
same,NF-kB SEAP reporter activity,RAW-Dual [3]; [6],2.25
CN1c2ccccc2C(=O)Nc2cnc(Nc3ccc(N4CCC(O)CC4)cc3)nc21 (library stock concentration (final ~1000-fold dilution): 10 mM),NF-kB SEAP reporter activity,RAW-Dual [1]; agonist: LPS (TLR4) 0.1 ug/mL,1.91
same,NF-kB SEAP reporter activity,RAW-Dual [1]; [4],1.18
same,NF-kB SEAP reporter activity,RAW-Dual [1]; [5],0.763
same,NF-kB SEAP reporter activity,RAW-Dual [1]; [6],0.946
Cc1ccc(Oc2ccnc3cc(-c4cnn(C5CCNCC5)c4)ccc23)cc1 (library stock concentration (final ~1000-fold dilution): 10 mM),NF-kB SEAP reporter activity,RAW-Dual [3]; agonist: LPS (TLR4) 0.1 ug/mL,0.433
same,NF-kB SEAP reporter activity,RAW-Dual [3]; [4],0.213
same,NF-kB SEAP reporter activity,RAW-Dual [3]; [5],0.181
same,NF-kB SEAP reporter activity,RAW-Dual [3]; [6],0.175
CN1c2ccccc2C(=O)Nc2cnc(Nc3ccc(N4CCC(O)CC4)cc3)nc21,NF-kB SEAP reporter activity,RAW-Dual [2]; [7],0.788
same,NF-kB SEAP reporter activity,RAW-Dual [2]; [8],1.02
Cc1ccc(Oc2ccnc3cc(-c4cnn(C5CCNCC5)c4)ccc23)cc1,NF-kB SEAP reporter activity,RAW-Dual [2]; [9],0.526
same,NF-kB SEAP reporter activity,RAW-Dual [2]; [10],0.922
